Consider five compounds from ChEMBL document CHEMBL3988442, “University of Dundee, Small-Polar-MMV Screening Library” (2021).

Molecules are shown by their SMILES. For some assays here: Measured potencies and affinities stand elsewhere.

Parameters in all cases: scale not given: direction of the effect not stated beside the values
Test [1] addresses Protein translocase subunit SecA (Escherichia coli (strain K12)) (UniProt P10408). The test can be described thus: Assay to Identify E. coli SecA ATPase Inhibitors. It counts as functional. To be noted: 30 µM.
The target in test [2] is T1, Ubiquitin-activating enzyme e1, putative (Leishmania donovani (strain BPK282A1)) (UniProt E9BSI1).
T1 sequence (whole entry): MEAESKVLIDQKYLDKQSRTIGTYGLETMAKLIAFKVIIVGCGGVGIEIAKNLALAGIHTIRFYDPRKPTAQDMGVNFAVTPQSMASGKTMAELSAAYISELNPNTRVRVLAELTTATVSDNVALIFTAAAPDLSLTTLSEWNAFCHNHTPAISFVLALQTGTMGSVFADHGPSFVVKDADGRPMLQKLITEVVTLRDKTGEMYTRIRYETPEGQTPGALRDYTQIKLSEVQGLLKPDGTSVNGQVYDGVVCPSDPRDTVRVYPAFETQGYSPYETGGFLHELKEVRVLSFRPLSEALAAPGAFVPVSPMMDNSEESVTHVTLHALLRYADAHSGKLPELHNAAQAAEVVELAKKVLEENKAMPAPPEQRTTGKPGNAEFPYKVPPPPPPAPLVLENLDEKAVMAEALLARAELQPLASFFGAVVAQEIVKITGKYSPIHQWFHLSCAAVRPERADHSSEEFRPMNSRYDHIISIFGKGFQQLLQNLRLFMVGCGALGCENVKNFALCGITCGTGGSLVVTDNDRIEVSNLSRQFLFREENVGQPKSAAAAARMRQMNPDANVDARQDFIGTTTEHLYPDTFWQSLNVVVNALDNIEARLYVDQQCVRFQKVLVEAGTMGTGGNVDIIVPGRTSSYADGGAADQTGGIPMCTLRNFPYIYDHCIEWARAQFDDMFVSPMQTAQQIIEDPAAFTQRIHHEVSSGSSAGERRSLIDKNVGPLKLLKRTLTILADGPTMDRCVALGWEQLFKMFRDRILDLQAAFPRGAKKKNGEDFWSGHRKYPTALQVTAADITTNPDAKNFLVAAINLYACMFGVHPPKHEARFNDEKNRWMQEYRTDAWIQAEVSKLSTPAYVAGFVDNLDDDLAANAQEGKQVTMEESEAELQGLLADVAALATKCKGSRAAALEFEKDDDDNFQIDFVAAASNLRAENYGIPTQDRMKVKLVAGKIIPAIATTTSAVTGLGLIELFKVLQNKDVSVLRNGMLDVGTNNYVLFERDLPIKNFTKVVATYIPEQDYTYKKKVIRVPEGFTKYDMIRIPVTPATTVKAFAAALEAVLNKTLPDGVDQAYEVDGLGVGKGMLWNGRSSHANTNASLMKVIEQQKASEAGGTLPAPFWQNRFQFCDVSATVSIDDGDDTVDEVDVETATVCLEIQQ
The test can be described thus: Leishmania donovani Ubiquitin Activating Enzyme (LdE1). It counts as functional. To be noted: 30 µM.

For test [3], the target named is T2, Aspartate--tRNA(Asp/Asn) ligase (Mycobacterium tuberculosis (strain ATCC 25618 / H37Rv)) (UniProt P9WFW3). Also: in the data most compounds retested in dose-response had high values.
T2 sequence (whole entry): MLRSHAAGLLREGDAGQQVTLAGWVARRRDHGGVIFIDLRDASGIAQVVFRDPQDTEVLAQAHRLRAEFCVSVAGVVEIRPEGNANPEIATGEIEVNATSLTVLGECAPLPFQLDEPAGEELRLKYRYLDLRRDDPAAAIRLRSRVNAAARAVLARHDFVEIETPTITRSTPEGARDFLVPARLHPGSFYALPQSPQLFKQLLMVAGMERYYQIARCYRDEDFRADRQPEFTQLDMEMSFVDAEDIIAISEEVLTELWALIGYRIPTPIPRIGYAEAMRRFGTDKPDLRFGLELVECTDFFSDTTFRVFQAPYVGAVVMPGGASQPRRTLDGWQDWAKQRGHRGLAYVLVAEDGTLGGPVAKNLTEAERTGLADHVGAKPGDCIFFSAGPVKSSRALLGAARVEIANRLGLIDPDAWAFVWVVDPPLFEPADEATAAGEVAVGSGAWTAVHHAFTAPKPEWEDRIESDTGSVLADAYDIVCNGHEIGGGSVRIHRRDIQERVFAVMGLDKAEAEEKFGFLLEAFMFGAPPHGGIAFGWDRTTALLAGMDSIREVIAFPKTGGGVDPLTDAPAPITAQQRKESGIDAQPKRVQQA
Briefly: Assay for Asp RNA synthetase-1 from Mycobacterium tuberculosis. The format is functional. To be noted: 30 µM.

Test [4] deals with AMP-activated protein kinase, AMPK (Homo sapiens) (UniProt P54646+O43741+P54619+Q9UGJ0+Q9Y478+Q13131+Q9UGI9). Briefly: AMP-dependent Kinase enzyme assay. An in vitro enzyme assay that detects ADP turnover that is directly proportional to AMPK activity. This uses naive AMPK that is activated during the assay with MK-8722. The format is functional. To be noted: 30 µM.
The target in test [5] is Sialic acid-binding Ig-like lectin 9 (Homo sapiens) (UniProt Q9Y336). Briefly: Hs-Siglec9 ALPHAscreen SOP 20170721. The following applies: 10 µM. For orientation: In Alpha technology, singlet oxygen from a donor bead excites a nearby acceptor bead.
Test [6] deals with Trypanosoma cruzi. Briefly: Trypanosoma cruzi phosphomannomutase and mannose-1-phosphate guanylyltransferase assay. To be noted: 10 µM. The format is functional.
Test [7] addresses T3, Arginase-2, mitochondrial (Homo sapiens) (UniProt P78540).
T3 sequence (whole entry): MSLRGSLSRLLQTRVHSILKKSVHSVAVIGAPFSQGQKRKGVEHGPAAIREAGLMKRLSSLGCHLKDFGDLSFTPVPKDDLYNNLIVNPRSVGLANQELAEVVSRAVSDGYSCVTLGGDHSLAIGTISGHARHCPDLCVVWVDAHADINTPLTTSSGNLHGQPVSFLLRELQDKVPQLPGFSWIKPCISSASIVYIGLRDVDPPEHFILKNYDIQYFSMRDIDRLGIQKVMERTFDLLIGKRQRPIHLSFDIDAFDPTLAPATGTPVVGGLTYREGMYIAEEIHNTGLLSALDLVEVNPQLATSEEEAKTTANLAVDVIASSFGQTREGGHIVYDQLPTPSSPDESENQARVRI
Briefly: in vitro enzyme assay to detect the production of urea directly proportional to the activity of Arginase II. Also: in the data most compounds retested in dose-response had high values. The format is functional. To be noted: 33.3 µM.

The target in test [8] is T4, Proteasome subunit beta (Trypanosoma cruzi) (UniProt O96673).
T4 sequence (whole entry): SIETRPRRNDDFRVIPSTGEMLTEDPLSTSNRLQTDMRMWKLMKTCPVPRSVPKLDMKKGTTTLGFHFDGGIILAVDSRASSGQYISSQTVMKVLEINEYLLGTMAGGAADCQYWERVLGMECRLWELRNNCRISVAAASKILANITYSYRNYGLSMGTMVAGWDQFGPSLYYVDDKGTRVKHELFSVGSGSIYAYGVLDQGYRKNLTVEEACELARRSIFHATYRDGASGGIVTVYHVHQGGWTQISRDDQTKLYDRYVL
Briefly: Trypanosoma cruzi proteasome chymotrypsin-like activity (TcProtChymo) assay. Also: in the data most compounds retested in dose-response had high values. It counts as functional. The following applies: 9.37 µM.

The species entered for test [9] is Homo sapiens. Briefly: To identify inhibition of the IFN signalling (Jak-Stat) pathway via expression of an eGFP reporter gene under the control of an IFN-stimulated response element (ISRE) containing MxA promoter. The format is functional. The following applies: 30 µM. A general note: In a reporter assay the amount or activity of a reporter protein is the signal.

In test [10] the target is Shiga toxin 2 (Escherichia coli O157:H7) (UniProt P09385+P09386). Briefly: E. coli 0.157:H7 Shiga Toxin SOP - stx2 screening assay. The following applies: 30 µM. It counts as functional.
The target in test [11] is T5, Tyrosyl-tRNA synthetase, putative (Trypanosoma cruzi (strain CL Brener)) (UniProt Q4DSP6).
T5 sequence (whole entry): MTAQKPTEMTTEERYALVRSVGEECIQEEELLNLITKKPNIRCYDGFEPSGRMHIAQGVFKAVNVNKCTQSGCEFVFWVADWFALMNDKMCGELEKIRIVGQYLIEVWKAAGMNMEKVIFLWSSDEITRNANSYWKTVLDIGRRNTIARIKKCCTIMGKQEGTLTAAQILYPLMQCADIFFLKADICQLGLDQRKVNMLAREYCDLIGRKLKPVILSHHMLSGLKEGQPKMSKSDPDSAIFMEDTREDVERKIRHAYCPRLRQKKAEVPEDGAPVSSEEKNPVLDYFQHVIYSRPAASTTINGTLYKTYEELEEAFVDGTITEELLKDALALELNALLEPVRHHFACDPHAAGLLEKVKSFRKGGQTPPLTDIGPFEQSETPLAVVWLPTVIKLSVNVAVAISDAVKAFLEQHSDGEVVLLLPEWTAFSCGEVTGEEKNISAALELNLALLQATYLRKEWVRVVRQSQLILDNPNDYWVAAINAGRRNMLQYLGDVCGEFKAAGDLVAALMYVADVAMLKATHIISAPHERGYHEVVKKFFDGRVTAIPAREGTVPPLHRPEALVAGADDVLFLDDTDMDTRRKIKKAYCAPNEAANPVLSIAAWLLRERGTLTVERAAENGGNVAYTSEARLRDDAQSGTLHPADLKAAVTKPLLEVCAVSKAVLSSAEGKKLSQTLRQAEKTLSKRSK
The test can be described thus: Trypanosoma cruzi tyrosyl tRNA synthetase (TcYRS) _High Tyrosine SOP. Also: in the data most compounds retested in dose-response had high values. The format is functional. To be noted: 30 µM.

Test [12] addresses T5, Tyrosyl-tRNA synthetase, putative (Trypanosoma cruzi (strain CL Brener)). Briefly: Trypanosoma cruzi tyrosyl tRNA synthetase (TcYRS) SOP. The format is functional. To be noted: 30 µM.
For test [13], the target named is Chromo domain-containing protein 1 (Saccharomyces cerevisiae (strain ATCC 204508 / S288c) (Baker's yeast)) (UniProt P32657). The test can be described thus: ScCHD-1 Enzyme Inhibition Assay. Also: in the data most compounds retested in dose-response had high values. To be noted: 30 µM. It counts as functional.
Chromo domain-containing protein 1 (Saccharomyces cerevisiae (strain ATCC 204508 / S288c) (Baker's yeast)), sequence (P32657 whole entry, the tested form may be a part): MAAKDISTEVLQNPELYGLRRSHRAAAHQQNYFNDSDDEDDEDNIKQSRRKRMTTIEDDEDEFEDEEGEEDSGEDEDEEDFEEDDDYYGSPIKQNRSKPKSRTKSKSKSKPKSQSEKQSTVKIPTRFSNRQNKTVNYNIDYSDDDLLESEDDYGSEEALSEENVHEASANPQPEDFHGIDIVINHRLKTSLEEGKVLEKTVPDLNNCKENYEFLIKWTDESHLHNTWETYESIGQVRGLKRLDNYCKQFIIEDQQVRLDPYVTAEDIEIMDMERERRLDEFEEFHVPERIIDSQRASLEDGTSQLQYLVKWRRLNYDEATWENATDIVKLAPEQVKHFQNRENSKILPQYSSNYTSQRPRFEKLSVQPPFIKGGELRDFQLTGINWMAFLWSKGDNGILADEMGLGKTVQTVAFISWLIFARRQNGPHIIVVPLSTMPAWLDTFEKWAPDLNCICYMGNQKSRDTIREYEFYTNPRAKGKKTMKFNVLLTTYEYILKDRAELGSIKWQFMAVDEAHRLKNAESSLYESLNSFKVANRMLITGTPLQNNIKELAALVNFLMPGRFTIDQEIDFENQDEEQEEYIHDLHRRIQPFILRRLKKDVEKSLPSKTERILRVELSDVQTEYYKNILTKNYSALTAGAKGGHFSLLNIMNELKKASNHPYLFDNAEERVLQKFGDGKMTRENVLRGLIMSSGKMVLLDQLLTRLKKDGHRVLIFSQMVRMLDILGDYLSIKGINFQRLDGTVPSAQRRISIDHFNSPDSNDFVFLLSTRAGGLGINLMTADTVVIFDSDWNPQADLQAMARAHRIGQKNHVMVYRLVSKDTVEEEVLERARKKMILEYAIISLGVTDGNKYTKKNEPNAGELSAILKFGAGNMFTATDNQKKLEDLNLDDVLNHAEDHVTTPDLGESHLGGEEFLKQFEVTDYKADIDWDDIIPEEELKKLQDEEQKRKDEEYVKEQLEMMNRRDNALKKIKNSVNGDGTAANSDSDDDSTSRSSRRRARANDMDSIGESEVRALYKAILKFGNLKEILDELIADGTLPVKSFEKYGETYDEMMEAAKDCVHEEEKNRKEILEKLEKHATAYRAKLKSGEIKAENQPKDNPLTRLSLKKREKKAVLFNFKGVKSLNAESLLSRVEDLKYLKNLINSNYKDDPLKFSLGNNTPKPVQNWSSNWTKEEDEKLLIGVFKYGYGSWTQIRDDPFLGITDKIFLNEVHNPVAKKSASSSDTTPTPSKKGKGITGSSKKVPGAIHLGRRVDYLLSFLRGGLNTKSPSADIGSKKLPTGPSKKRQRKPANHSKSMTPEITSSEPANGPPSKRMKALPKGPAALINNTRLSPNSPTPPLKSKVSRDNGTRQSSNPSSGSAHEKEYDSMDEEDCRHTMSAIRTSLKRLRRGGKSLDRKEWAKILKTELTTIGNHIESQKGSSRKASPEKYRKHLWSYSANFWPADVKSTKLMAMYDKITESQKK

Protein translocase subunit SecA (Escherichia coli (strain K12)), sequence (P10408 whole entry): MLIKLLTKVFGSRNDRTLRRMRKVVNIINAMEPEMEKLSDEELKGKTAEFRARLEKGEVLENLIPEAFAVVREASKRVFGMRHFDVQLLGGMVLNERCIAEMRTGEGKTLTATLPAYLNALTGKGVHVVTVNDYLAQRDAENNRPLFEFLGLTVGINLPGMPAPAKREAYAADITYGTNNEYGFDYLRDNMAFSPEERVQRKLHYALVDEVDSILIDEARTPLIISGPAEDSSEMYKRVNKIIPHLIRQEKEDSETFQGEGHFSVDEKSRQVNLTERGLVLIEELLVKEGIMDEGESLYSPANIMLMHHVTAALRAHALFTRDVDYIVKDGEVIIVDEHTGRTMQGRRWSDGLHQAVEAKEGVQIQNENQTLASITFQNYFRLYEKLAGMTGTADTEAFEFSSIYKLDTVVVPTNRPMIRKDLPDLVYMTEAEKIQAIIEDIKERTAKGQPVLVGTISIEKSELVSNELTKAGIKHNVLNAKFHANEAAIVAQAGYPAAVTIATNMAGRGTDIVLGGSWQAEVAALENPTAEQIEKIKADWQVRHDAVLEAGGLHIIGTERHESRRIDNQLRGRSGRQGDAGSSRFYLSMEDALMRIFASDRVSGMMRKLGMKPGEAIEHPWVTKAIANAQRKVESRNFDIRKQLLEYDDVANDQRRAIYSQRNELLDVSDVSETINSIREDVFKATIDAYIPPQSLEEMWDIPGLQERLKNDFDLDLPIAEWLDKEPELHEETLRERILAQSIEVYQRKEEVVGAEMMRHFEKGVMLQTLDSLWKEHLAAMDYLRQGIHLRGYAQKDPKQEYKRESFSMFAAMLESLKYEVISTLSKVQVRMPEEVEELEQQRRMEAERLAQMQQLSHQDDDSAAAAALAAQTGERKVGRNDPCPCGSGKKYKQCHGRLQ
Sialic acid-binding Ig-like lectin 9 (Homo sapiens), sequence (Q9Y336 whole entry): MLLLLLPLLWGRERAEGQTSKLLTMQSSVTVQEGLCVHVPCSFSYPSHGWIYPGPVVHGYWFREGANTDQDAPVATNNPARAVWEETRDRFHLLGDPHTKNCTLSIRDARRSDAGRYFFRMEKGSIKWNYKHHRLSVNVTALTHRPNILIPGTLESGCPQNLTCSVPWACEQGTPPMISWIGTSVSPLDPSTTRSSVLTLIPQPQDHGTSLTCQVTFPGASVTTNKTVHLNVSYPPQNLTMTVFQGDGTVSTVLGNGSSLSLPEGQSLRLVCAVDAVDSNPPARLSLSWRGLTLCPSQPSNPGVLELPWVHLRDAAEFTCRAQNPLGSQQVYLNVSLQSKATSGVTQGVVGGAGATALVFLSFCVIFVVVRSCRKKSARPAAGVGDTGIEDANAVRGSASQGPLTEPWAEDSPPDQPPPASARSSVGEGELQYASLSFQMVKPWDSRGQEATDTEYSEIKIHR

For the compound `COCCN1CCC2(CCCN(c3ncccn3)C2)C1` (stereo not given), the Percent Effect is -2.69% in test [1]; 2.67% in [2]; -4.34% in test [3]; 10.4% in [4]; 2.96% in [5]; -2.17% in test [6]. Besides, the Percent Effect in test [7] is 8.16%; in test [8], 4.32%; in test [9], -7.02%; in test [10], -6.31%; in test [11], -1.06%; in test [12] it was -3.85%. In addition, in test [13], the Percent Effect is -4.53%.

In the case of `O=C(NCc1ccccn1)[C@]12COC[C@H]1CN(C1CCC1)C2`, the Percent Effect was -2.39% in test [1]; 18.7% in test [2]; -4.34% in test [3]; 0.454% in [4]; 0.409% in [5]; 3.86% in test [6]. Moreover, the Percent Effect in test [7] was 85.8%; in test [8], 10.9%; in test [9], -5.18%; in [10], -15.4%; in test [11], 3.12%; in test [12], 10%. Moreover, the Percent Effect in test [13] was -7.8%.

`Cn1c(=O)n(C)c2cc(C3SCC(=O)Nc4ccsc43)ccc21` (stereo not given): the Percent Effect in test [1] is -5.92%; in test [2], 6.67%; in test [3] it was -5.4%; in test [4] it was -13.6%; in [5] it was -2.48%; in test [6], 7.27%. Besides, the Percent Effect in test [7] is -11.8%; in test [8], 12.9%; in test [9], 37.1%; in [10], -33.2%; in [11], 4.23%; in [12], 12.8%. In test [13], the Percent Effect is -7.83%.

Take `c1cncc(OC[C@@H]2CCC[C@@]23CNCCO3)c1`: the Percent Effect in test [1] is -5.75%; in test [2], 8.11%; in [3] it was 1.15%; in [4] it was 89.4%; in test [5] it was -7.32%; in [6], -6.75%. In addition, the Percent Effect in test [7] is -3.5%; in test [8], 13.1%; in test [9] it was 9.54%; in [10] it was -12.4%; in [11], -3.24%; in test [12] it was 0%. Moreover, the Percent Effect in [13] is -2.43%.

For the compound `c1cc(CN2CCO[C@H]3[C@H](OCC4CCCC4)CC[C@@H]32)ccn1`, the Percent Effect in [1] was -2.78%; in test [2], 5.41%; in test [3], 5.76%; in [4] it was 0.694%; in test [5], -1.13%; in test [6], -3.81%. The Percent Effect is 1.59% in [7]; 19% in test [8]; 24.5% in test [9]; 1.34% in [10]; -2.16% in [11]; 7.69% in test [12]. Further, in test [13], the Percent Effect was found to be 2.01%.
